Screening data as filed in PubChem BioAssay.
TIM10 inh = TIM10 yeast growth inhibition; hit rate 1.4% among 330,000; S. cerevisiae TIM10 strain growth, BacTiter-Glo luminescence, 24 h; inhibition, % at 10 µM;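 active = inhibition of 40% or more at the single tested concentration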;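 also: wild-type TIM10 isogenic control strain grown at permissive 25 °C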
NALP3 yeast inh = inhibitors of NALP3 inflammasome in yeast | Yeast reconstituted NLRP3/ASC/caspase-1, beta-gal luminescence, 24 h | inhibition, % at 10 µM | AID 2825 | hit rate 0.39% among 330,000;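 active = inhibition of 50% or more; inactive = inhibition below 50%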;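 also: plate controls were induced DMSO wells for no effect and uninduced yeast grown without galactose for full effect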
tim10-1 inh = growth inhibitors of tim10-1 mutant yeast. S. cerevisiae tim10-1 ts strain growth, BacTiter-Glo, 24 h. inhibition, % at 20 µM. hit rate 2.2% among 330,000;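 active = inhibition of at least 40%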;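 also: mutant grown at 25 °C; 0% = DMSO wells with yeast and 100% = wells holding no yeast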
tim23-1 inh = tim23-1 yeast growth inhibition | hit rate 1.3% among 330,000 | inhibition, % at 20 µM | S. cerevisiae tim23-1 growth, BacTiter-Glo luminescence, 24 h;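 active = growth inhibition of the mutant yeast at or above 50%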;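 also: temperature-sensitive mutant grown at 25 °C; plate controls were DMSO-treated mutant yeast for no effect and medium wells lacking yeast for full effect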
SKKanGAS inh = inhibitors of SKKanGAS S. pyogenes growth in kanamycin (SK-promoter or general growth effect) | BacTiter-Glo, 6 h | inhibition, % at 7.5 µM | hit rate 1.3% among 300,000 | AID 1662;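 active = mean replicate score, as percent of positive control median, at least 50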;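 also: strain carries kanamycin resistance gene driven by streptokinase promoter and grows in 40 µg/ml kanamycin; loss of luminescence reflects streptokinase promoter inhibition or plain growth inhibition; 0% = median of DMSO wells and 100% = positive control at its reference dose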
NALP1 inh = NALP1 inhibition; hit rate 0.61% among 280,000; inhibition, % at 10 µM; S. cerevisiae NALP1/ASC/caspase-1 growth, X-gal OD620, 72 h; in the data active = inhibition mostly above about 24%, no sharp cut-off; inactive = mostly below about 32%
tim23-1 confirm = confirmation of tim23-1 mutant yeast growth inhibitors; shares compounds with tim23-1 inh; S. cerevisiae tim23-1 growth, BacTiter-Glo luminescence, 24 h; inhibition, % at 20 µM; hit rate 83% among 4,400;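 active = inhibition above about 39% in either of two replicate wells at 20 µM, limit read from the data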;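 also: temperature-sensitive tim23-1 mutant grown at 25 °C; 0% = DMSO wells with yeast and 100% = medium wells without yeast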
Numbers without * were called inactive. Compounds with a hit are over-represented: about 4.9% of the library has one in this group of screens.

For COc1ccc(N=C2S/C(=C\c3ccc(Cl)c([N+](=O)[O-])c3)C(=O)N2CCN(C)C)cc1 the results were TIM10 inh 35, NALP3 yeast inh 27, tim10-1 inh 40, tim23-1 inh 60*, SKKanGAS inh 14, NALP1 inh 41 and tim23-1 confirm -27.
Cc1ccc(-c2nn(-c3ccccc3)cc2C=C2C(=O)CC(C)(C)CC2=O)cc1 was read as TIM10 inh 37, NALP3 yeast inh 38, tim10-1 inh 31, tim23-1 inh 66*, SKKanGAS inh 2, NALP1 inh 2 and tim23-1 confirm 51*.
For Cc1ccc(S(=O)(=O)/C(C#N)=C/c2c(Oc3ccc(Cl)cc3)nc3c(C)cccn3c2=O)cc1 the results were TIM10 inh -12, NALP3 yeast inh 8, tim10-1 inh 2, tim23-1 inh 50*, SKKanGAS inh 2, NALP1 inh 16 and tim23-1 confirm 24.
O=C(O)c1ccc(Sc2nnnn2-c2ccccc2)c([N+](=O)[O-])c1 was read as TIM10 inh -16, NALP3 yeast inh 11, tim10-1 inh 14, tim23-1 inh 18, SKKanGAS inh 1 and NALP1 inh 14.
For Cn1ccnc1SCC(=O)n1c2c(c3ccccc31)CCCC2 the results were TIM10 inh 39, NALP3 yeast inh -1, tim10-1 inh 29, tim23-1 inh 51*, SKKanGAS inh -5, NALP1 inh 26 and tim23-1 confirm 41*.
For O=C(O)CN1C(=O)/C(=C\c2cc(Br)ccc2OCc2ccc([N+](=O)[O-])cc2)SC1=S the results were TIM10 inh 30, NALP3 yeast inh 16, tim10-1 inh -5, tim23-1 inh 53*, SKKanGAS inh 32, NALP1 inh 3 and tim23-1 confirm 71*.
CCC(CC)NC(=O)Nc1cccc(C)c1C was read as TIM10 inh -2, NALP3 yeast inh 8, tim10-1 inh 2, tim23-1 inh -2, SKKanGAS inh -1 and NALP1 inh 8.
`Cc1nc2c(n1C1CCCCC1)C(=O)c1ccccc1C2=O` gave TIM10 inh 25, NALP3 yeast inh -22, tim10-1 inh 34, tim23-1 inh 51*, SKKanGAS inh 6, NALP1 inh -16 and tim23-1 confirm 40*.
For CCOc1ccccc1C(=O)N/N=C/c1coc2ccc(C)cc2c1=O the results were TIM10 inh 18, NALP3 yeast inh 7, tim10-1 inh 28, tim23-1 inh 64*, NALP1 inh -8 and tim23-1 confirm 66*.
Screening C=CCn1c(=N)n(CC(=O)c2ccc(Br)s2)c2ccccc21 returned TIM10 inh -2, NALP3 yeast inh 17, tim10-1 inh 11, tim23-1 inh 18, SKKanGAS inh -2 and NALP1 inh 24.
COc1cccc(Nc2nc(-c3ccc(O)cc3)cs2)c1 was read as TIM10 inh 16, NALP3 yeast inh 13, tim10-1 inh 20, tim23-1 inh 54*, SKKanGAS inh 4, NALP1 inh 5 and tim23-1 confirm 53*.
`Cc1ccc(S(=O)(=O)NCC(=O)OCCOc2cccc(Cl)c2)cc1` gave TIM10 inh 15, NALP3 yeast inh 2, tim10-1 inh 37, tim23-1 inh 51* and tim23-1 confirm 44*.
Screening O=C(COC(=O)CC1CC2CCC1C2)NCc1ccc(F)cc1 (configuration not stated) returned TIM10 inh 3, NALP3 yeast inh 9, tim10-1 inh 5 and tim23-1 inh 22.
For CCC(=O)NC(c1cccs1)c1cc(Cl)c2cccnc2c1O (configuration not stated) the results were TIM10 inh 35, NALP3 yeast inh 27, tim10-1 inh 28, tim23-1 inh 51*, SKKanGAS inh 66*, NALP1 inh -10 and tim23-1 confirm 70*.
`CCOC(=O)C1CCN(CCCSc2ccc(C)cc2)CC1` gave SKKanGAS inh -5.
COc1cccc(C2=NN(C(=O)c3ccco3)C(c3ccco3)C2)c1 (configuration not stated) was read as TIM10 inh 11, NALP3 yeast inh 7, tim10-1 inh 33, tim23-1 inh 52*, SKKanGAS inh 3, NALP1 inh 8 and tim23-1 confirm 41*.
`Cc1cccc(N=c2c([N+](=O)[O-])nn(-c3ccc(Cl)cc3)n2O)c1` gave TIM10 inh -139, NALP3 yeast inh 16, tim10-1 inh -18, tim23-1 inh 29, SKKanGAS inh 29 and NALP1 inh 9.
`O=C(Nc1ccccc1)c1ccccc1Oc1ccc(C(F)(F)F)cc1[N+](=O)[O-]` gave TIM10 inh 31, NALP3 yeast inh 21, tim10-1 inh 31, tim23-1 inh 36, SKKanGAS inh 1 and NALP1 inh 22.
`O=C(N/N=C/c1ccc(-n2ccnc2)cc1)c1cccs1` gave TIM10 inh 3, NALP3 yeast inh 12, tim10-1 inh -1, tim23-1 inh 11, SKKanGAS inh -2 and NALP1 inh 17.
Screening COc1ccc(OCC(=O)Nc2ccc3c(c2)CCC3)cc1 returned TIM10 inh 10, NALP3 yeast inh 47, tim10-1 inh 6, tim23-1 inh 66* and tim23-1 confirm 58*.
COc1ccc(-c2sc3ccccc3c2C#CCCO)cc1 was read as TIM10 inh -5, NALP3 yeast inh 25, tim10-1 inh 22, tim23-1 inh -5, SKKanGAS inh 36 and NALP1 inh 34.
`CCC(C)c1ccc(NC(=O)c2ccco2)cc1` (configuration not stated) gave TIM10 inh 21, NALP3 yeast inh 35, tim10-1 inh 36, tim23-1 inh 38, SKKanGAS inh -3 and NALP1 inh 8.
For COc1ccc(C2CC(=O)Oc3cc(C)c(Cl)cc32)cc1 (configuration not stated) the results were TIM10 inh 9, tim10-1 inh 26, tim23-1 inh 53* and tim23-1 confirm 40*.
CC(=O)Nc1ccc(C2=CC(=O)C[C@H](c3ccc(Cl)cc3)C2)cc1 was read as TIM10 inh 16, NALP3 yeast inh 8, tim10-1 inh 19, tim23-1 inh 51* and tim23-1 confirm 42*.
COc1ccccc1/C=C/C(=O)NC(=S)NC(C)C was read as TIM10 inh 11, NALP3 yeast inh 21, tim10-1 inh -3, tim23-1 inh 59*, SKKanGAS inh -8, NALP1 inh 19 and tim23-1 confirm 41*.
COc1ccc(C2CC(c3ccccc3)=NN2c2ccc(N)cc2)cc1 (configuration not stated) was read as TIM10 inh 27, NALP3 yeast inh 22, tim10-1 inh 28, tim23-1 inh 51*, SKKanGAS inh -6, NALP1 inh 34 and tim23-1 confirm 41*.
`Cc1nn(C)c(C)c1CCC(=O)NC1CC(C)(C)Cc2c1cnn2-c1ccccc1` (configuration not stated) gave TIM10 inh 8, NALP3 yeast inh 3, tim10-1 inh 2, tim23-1 inh -1, SKKanGAS inh 3 and NALP1 inh 24.
